Screening data from PubChem BioAssay.
Shown are actives, neighbours in structure and some others; about 3.7% of the full set was active somewhere.
BoNT A protease: BoNT/A light chain protease inhibitors, primary screen, biochemical, flow cytometry, MLPCN library; inhibition, % at 10 µM; multiplex microsphere protease substrate cleavage; Botulinum neurotoxin type A light chain protease (Clostridium botulinum A str. ATCC 3502); actives 0.17% (n = 360,000); AID 588499, 2011; in the data active = inhibition above about 30%; inconclusive = no clear call, values can overlap the other calls; note: plate controls were buffer without enzyme for full effect and enzyme alone for no effect
Autofluor counter: compound fluorescence in toxin protease inhibitor counterscreen | actives 3.1% (n = 360,000) | AID 624483 | compound autofluorescence counterscreen, microsphere flow cytometry; hits give high values | fluorescence intensity (no concentration beside the values); in the data active = fluorescence intensity above about 16000; inconclusive = no clear call, values can overlap the other calls
Anthrax LF inh2: Bacillus anthracis LF protease inhibitors, primary screen, biochemical, multiplex microsphere, MLPCN library; Lethal factor (Bacillus anthracis), P15917; multiplex microsphere protease cleavage assay; inhibition, % at 10 µM; actives 0.12% (n = 360,000); in the data active = inhibition above about 30%; inconclusive = no clear call, values can overlap the other calls; note: plate controls were buffer without enzyme for full effect and enzyme alone for no effect
Target sequence (P15917 whole entry, looked up): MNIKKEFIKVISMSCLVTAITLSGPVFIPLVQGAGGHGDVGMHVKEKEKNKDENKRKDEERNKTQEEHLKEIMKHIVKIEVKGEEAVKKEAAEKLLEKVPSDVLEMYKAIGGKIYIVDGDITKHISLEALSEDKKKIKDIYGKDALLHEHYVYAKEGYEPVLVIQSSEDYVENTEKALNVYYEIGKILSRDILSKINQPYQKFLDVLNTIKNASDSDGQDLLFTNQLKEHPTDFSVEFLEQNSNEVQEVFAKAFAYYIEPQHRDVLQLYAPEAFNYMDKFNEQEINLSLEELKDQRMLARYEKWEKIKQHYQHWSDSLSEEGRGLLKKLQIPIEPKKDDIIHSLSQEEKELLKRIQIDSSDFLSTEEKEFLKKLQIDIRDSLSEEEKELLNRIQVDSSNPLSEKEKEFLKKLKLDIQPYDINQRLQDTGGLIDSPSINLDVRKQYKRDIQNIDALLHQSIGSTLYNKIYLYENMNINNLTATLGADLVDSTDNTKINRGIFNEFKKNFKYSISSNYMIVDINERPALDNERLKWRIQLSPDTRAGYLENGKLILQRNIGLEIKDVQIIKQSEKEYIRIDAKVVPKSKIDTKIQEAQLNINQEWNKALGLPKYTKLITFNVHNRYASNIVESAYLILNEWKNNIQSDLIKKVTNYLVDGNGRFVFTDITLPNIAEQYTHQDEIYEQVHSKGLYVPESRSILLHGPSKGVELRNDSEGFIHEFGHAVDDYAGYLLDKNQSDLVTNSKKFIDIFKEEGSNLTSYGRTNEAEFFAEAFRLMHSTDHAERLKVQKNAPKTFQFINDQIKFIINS
MazF activator: activators of E. coli MazEF toxin-antitoxin RNase, primary screen, biochemical, fluorescence, uHTS | FAM/BHQ RNA-DNA oligo cleavage fluorescence, 5 h | activation, % at 20 µM | actives 0.32% (n = 350,000); in the data active = activation above about 50%
BoNT-F LC inh: BoNT/F light chain protease inhibitors, primary screen, biochemical, flow cytometry, MLPCN library. Multiplex microsphere protease cleavage assay. actives 0.22% (n = 360,000). AID 588497, 2011. inhibition, % at 10 µM. Botulinum neurotoxin type F light chain protease (Clostridium botulinum); in the data active = inhibition above about 35%, passing the limit was not always enough; inconclusive = no clear call, values can overlap the other calls; note: plate controls were buffer without enzyme for full effect and enzyme alone for no effect
BoNT-A LC CP1: BoNT/A light chain protease inhibitors, confirmation, biochemical, flow cytometry, cherry pick 1; shares compounds with BoNT-F LC inh; multiplex microsphere protease assay; inhibition, % at 10 µM; actives 3% (n = 720); in the data active = inhibition above about 32%
BoNTF LC inh 1: BoNT/F light chain protease inhibitors, confirmation, biochemical, flow cytometry, cherry pick 1 | shares compounds with BoNT-F LC inh | AID 602140, 2011 | inhibition, % at 10 µM | multiplex microsphere protease cleavage assay | 720 tested, under 10 active
Anthrax LF CP1: Bacillus anthracis LF protease inhibitors, confirmation, biochemical, multiplex microsphere, cherry pick 1. AID 602142, 2011. multiplex microsphere protease cleavage assay. 720 tested, under 10 active. shares compounds with BoNT-F LC inh. inhibition, % at 10 µM
Active calls of the source: *. Unless noted, the rule behind the calls is not given here.

Results for O=C1C(=O)N(c2ccccc2)C(c2ccccc2[N+](=O)[O-])/C1=C(\O)c1ccccc1 (stereo not drawn) ?
BoNT A protease: 0; Autofluor counter: 4221; Anthrax LF inh2: -5; MazF activator: 0; BoNT-F LC inh: 0

Results for COc1cccc(C2=NOC(C(=O)Nc3ccc(OC)c(OC)c3)C2)c1 (stereo not drawn) ?
BoNT A protease: 1; Autofluor counter: 10066; Anthrax LF inh2: 0; MazF activator: 6; BoNT-F LC inh: -2

What do the screens show for `COc1ccccc1N1CCN(C(=O)CSc2nc3ccccc3[nH]2)CC1`?
BoNT A protease: 0; Autofluor counter: 11200; Anthrax LF inh2: -2; MazF activator: 1; BoNT-F LC inh: -4

Results for Cc1cc(N=Cc2c(O)n(-c3ccc4c(c3)OCO4)c(=O)c3ccccc23)ccn1 ?
BoNT A protease: 1; Autofluor counter: 3749; Anthrax LF inh2: 0; MazF activator: 31; BoNT-F LC inh: 19

Results for O=C(CCC(=O)N1CCCCCC1)NCc1ccc(F)cc1 ?
MazF activator: 3

How did Cc1ccc2cccc(OCc3ccc(Br)cc3)c2n1 do in these assays?
BoNT A protease: 0; Autofluor counter: 3567; Anthrax LF inh2: -6; MazF activator: 8; BoNT-F LC inh: 39*; BoNT-A LC CP1: 0; BoNTF LC inh 1: -8; Anthrax LF CP1: 4

How did O=C(O)C1Nc2c(C(F)(F)F)ccc(Cl)c2C2C=CCC12 (stereo not drawn) do in these assays?
BoNT A protease: -4; Autofluor counter: 3213; Anthrax LF inh2: 40*; MazF activator: -3; BoNT-F LC inh: -19; BoNT-A LC CP1: 1; BoNTF LC inh 1: -3; Anthrax LF CP1: -6

How did Cc1ccc(C(CC(=O)N2CCCCC2)c2ccccc2)c(O)c1C (stereo not drawn) do in these assays?
BoNT A protease: 10; Autofluor counter: 6356; Anthrax LF inh2: 69*; MazF activator: -1; BoNT-F LC inh: 128*; BoNT-A LC CP1: -1; BoNTF LC inh 1: -6; Anthrax LF CP1: 0

How did O=C(NC1CCCC1)C(c1cccnc1)N(Cc1ccccc1)C(=O)c1csnn1 (stereo not drawn) do in these assays?
BoNT A protease: 1; Autofluor counter: 3682; Anthrax LF inh2: 6; MazF activator: 0; BoNT-F LC inh: 43*; BoNT-A LC CP1: 0; BoNTF LC inh 1: 0; Anthrax LF CP1: 1

Results for O=C(CN1CCN(C(=O)CNC(=O)c2ccc(N3CCCC3=O)cc2)CC1)Nc1cccc(F)c1 ?
BoNT A protease: 0; Autofluor counter: 2876; Anthrax LF inh2: 5; MazF activator: 0; BoNT-F LC inh: -2

How did CCn1c(=O)cc(SCC(=O)N2CCCCC2)c2ccccc21 do in these assays?
BoNT A protease: 3; Autofluor counter: 10228; Anthrax LF inh2: -4; MazF activator: -8; BoNT-F LC inh: 32

How did CC(Sc1n[nH]c(-c2ccccc2F)n1)C(=O)Nc1ccc(S(N)(=O)=O)cc1 (stereo not drawn) do in these assays?
BoNT A protease: -1; Autofluor counter: 3654; Anthrax LF inh2: 5; MazF activator: 3; BoNT-F LC inh: 6

How did COc1ccccc1NC(=O)N1CCN(c2ccc(F)cc2)CC1 do in these assays?
BoNT A protease: 1; Autofluor counter: 4002; Anthrax LF inh2: -1; MazF activator: 1; BoNT-F LC inh: 4

How did Cc1ccc2nc(SCC(=O)c3c[nH]c4ccccc34)[nH]c2c1 do in these assays?
BoNT A protease: 58*; Autofluor counter: 5287; Anthrax LF inh2: 14; MazF activator: 21; BoNT-F LC inh: -17; BoNT-A LC CP1: 20; BoNTF LC inh 1: -19; Anthrax LF CP1: 17

How did CCc1cccc(C)c1NC(=O)C1CC(=O)N(C2CCCC2)C1 (stereo not drawn) do in these assays?
BoNT A protease: 1; Autofluor counter: 6389; Anthrax LF inh2: 10; MazF activator: 7; BoNT-F LC inh: 5

How did CCOC(=O)c1c(NC(=S)N2CCOCC2)sc(C)c1C do in these assays?
BoNT A protease: 2; Autofluor counter: 3766; Anthrax LF inh2: 5; MazF activator: -5; BoNT-F LC inh: 48*; BoNT-A LC CP1: -3; BoNTF LC inh 1: -6; Anthrax LF CP1: -3

Results for O=C1CCCCCC(=O)[C@H](O)C[C@H](c2ccccc2)O1 ?
BoNT A protease: 0; Autofluor counter: 6075; Anthrax LF inh2: 5; BoNT-F LC inh: 0

What do the screens show for `CCOc1ccc(NC(=O)Nc2ccc(Br)cn2)cc1`?
BoNT A protease: 4; Autofluor counter: 2591; Anthrax LF inh2: 1; MazF activator: -9; BoNT-F LC inh: 48*; BoNT-A LC CP1: 1; BoNTF LC inh 1: -5; Anthrax LF CP1: -2

How did Cc1ccc2nc(C(Cl)(Cl)Cl)nc(N/N=C/c3ccncc3)c2c1 do in these assays?
BoNT A protease: -2; Autofluor counter: 3626; Anthrax LF inh2: -4; MazF activator: -9; BoNT-F LC inh: -15

What do the screens show for `COC(=O)C1Cc2c([nH]c3ccccc23)C2(CCN(Cc3ccccc3)CC2)N1` (stereo not drawn)?
BoNT A protease: 4; Autofluor counter: 7106; Anthrax LF inh2: 6; MazF activator: -112; BoNT-F LC inh: 41*; BoNT-A LC CP1: 1; BoNTF LC inh 1: 1; Anthrax LF CP1: 2

How did CCOc1ccc(NC(=O)c2[nH]c(C)c(C(C)=O)c2C)cc1 do in these assays?
BoNT A protease: -1; Autofluor counter: 7115; Anthrax LF inh2: 3; MazF activator: 4; BoNT-F LC inh: 35*; BoNT-A LC CP1: -2; BoNTF LC inh 1: -7; Anthrax LF CP1: -2

Results for CCc1ccc(NC(=O)CSC2=C(C#N)C(c3ccc4c(c3)OCO4)CC(=O)N2)cc1 (stereo not drawn) ?
BoNT A protease: 1; Autofluor counter: 9177; Anthrax LF inh2: -3; MazF activator: -1; BoNT-F LC inh: 3

How did CCS(=O)(=O)N1N=C(c2cccc(NS(C)(=O)=O)c2)CC1c1ccccc1 (stereo not drawn) do in these assays?
BoNT A protease: 94*; Autofluor counter: 25649*; Anthrax LF inh2: 44*; MazF activator: -117; BoNT-F LC inh: 30; BoNT-A LC CP1: -6; Anthrax LF CP1: -8

What do the screens show for `CCOCCCNC(=O)CN1C(=O)c2cccc3cccc1c23`?
BoNT A protease: 3; Autofluor counter: 3541; Anthrax LF inh2: -4; MazF activator: -19; BoNT-F LC inh: 39*; BoNT-A LC CP1: -1; BoNTF LC inh 1: -5; Anthrax LF CP1: -2
